Results on three compounds are retold here after PubChem BioAssay (EPA / NIEHS).

The structures appear in SMILES notation. Results filed as inconclusive are left out. Calls of active or inactive are those of the source. The calls were made as follows: active = hit-call score of the fitted dose curve at least 0.9, where 1 is the maximum; inconclusive = response in the unintended direction; inactive = score below 0.9.

The nature of experiment [1]: ATG_M_06_XSP2: Attagene TRANS-FACTORIAL Multi-Species (XSP2) HepG2 Assay for M06 Transcription Factor (Internal Marker) (AID 2283811).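 Also: internal background marker reporter mRNA measured by RT-PCR and capillary electrophoresis; hits are increases in signal above the DMSO baseline.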 The procedure, abridged:
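Cells of the human liver line HepG2 carried transfected reporter transcription units and were treated for 24 h. Induced reporter transcripts were detected by fluorescence after RT-PCR and capillary electrophoresis, with activity fitted in the gain direction against DMSO.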

Experiment [2] addresses Estrogen receptor beta (Homo sapiens) (UniProt Q92731). Put plainly: ATG_hERb_XSP2: Attagene TRANS-FACTORIAL Multi-Species (XSP2) HepG2 Assay for human Estrogen Receptor (ERb) (AID 2283813).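 Also: actives raise reporter mRNA above DMSO so AC50 reflects agonist induction.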 The procedure, abridged:
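Transient TRANS reporter system in HepG2: after 24 h of chemical, RNA is reverse-transcribed, reporter cDNA amplified, FAM-labelled and sized by capillary electrophoresis. Induction of the human ERb-Gal4 reporter is measured relative to DMSO.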

Experiment [3] addresses Nuclear receptor subfamily 1 group I member 2 (Mus musculus) (UniProt O54915). Nature of the experiment: ATG_mPXR_XSP1: Attagene TRANS-FACTORIAL Multi-Species (XSP1) HepG2 Assay for mouse Pregnane X Receptor (PXR) (AID 2283803). An outline of the steps: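 Transiently transfected HepG2 cells expressing a receptor-Gal4 chimera drive a GAL4-UAS reporter; 3 nM 6-alpha-fluorotestosterone included. Reporter mRNA read 24 h post-dose by RT-PCR and capillary electrophoresis; gain of signal relative to DMSO.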

The subject of experiment [4] is turtle Thyroid Hormone Receptor, alpha (TRa), gene 101949057. Nature of the experiment: ATG_trTRa_XSP1: Attagene TRANS-FACTORIAL Multi-Species (XSP1) HepG2 Assay for turtle Thyroid Hormone Receptor, alpha (TRa) (AID 2283806). An outline of the steps: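 After 24 h chemical exposure, reporter transcripts were measured by RT-PCR with fluorescent primer extension, HpaI digestion and capillary electrophoresis. Cells were transiently transfected HepG2 expressing exogenous NR-Gal4 chimeras; medium contained 3 nM 6-alpha-fluorotestosterone; fitted upward relative to DMSO.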

Experiment [5] deals with zebrafish Thyroid Hormone Receptor alpha (TRa), thraa (gene 30670) (UniProt Q98867). Nature of the experiment: ATG_zfTRa_XSP1: Attagene TRANS-FACTORIAL Multi-Species (XSP1) HepG2 Assay for zebrafish Thyroid Hormone Receptor alpha (TRa) (AID 2283807). The procedure, abridged:
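Reporter transcripts driven by a chimeric zebrafish TRa–Gal4 protein were measured by RT-PCR with fluorescent labelling and capillary electrophoresis. These came from transiently transfected HepG2 cells after 24 h chemical exposure, with 3 nM 6-alpha-fluorotestosterone added; baseline was DMSO.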

Experiment [6] concerns the target zebrafish Thyroid Hormone Receptor beta (TRb), thrb (gene 30607) (UniProt Q9PVE4). Nature of the experiment: ATG_zfTRb_XSP1: Attagene TRANS-FACTORIAL Multi-Species (XSP1) HepG2 Assay for zebrafish Thyroid Hormone Receptor beta (TRb) (AID 2283809). The procedure, abridged:
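HepG2 cells transiently transfected with multiplexed GAL4-UAS reporter units expressing chimeric zebrafish TRb–Gal4. Dosed 24 h with 3 nM 6-alpha-fluorotestosterone present; reporter mRNA measured by RT-PCR, HpaI digestion and capillary electrophoresis; gain of signal versus DMSO.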

Chain of Estrogen receptor beta (Homo sapiens) (Q92731 whole entry, looked up, the tested form may be a part): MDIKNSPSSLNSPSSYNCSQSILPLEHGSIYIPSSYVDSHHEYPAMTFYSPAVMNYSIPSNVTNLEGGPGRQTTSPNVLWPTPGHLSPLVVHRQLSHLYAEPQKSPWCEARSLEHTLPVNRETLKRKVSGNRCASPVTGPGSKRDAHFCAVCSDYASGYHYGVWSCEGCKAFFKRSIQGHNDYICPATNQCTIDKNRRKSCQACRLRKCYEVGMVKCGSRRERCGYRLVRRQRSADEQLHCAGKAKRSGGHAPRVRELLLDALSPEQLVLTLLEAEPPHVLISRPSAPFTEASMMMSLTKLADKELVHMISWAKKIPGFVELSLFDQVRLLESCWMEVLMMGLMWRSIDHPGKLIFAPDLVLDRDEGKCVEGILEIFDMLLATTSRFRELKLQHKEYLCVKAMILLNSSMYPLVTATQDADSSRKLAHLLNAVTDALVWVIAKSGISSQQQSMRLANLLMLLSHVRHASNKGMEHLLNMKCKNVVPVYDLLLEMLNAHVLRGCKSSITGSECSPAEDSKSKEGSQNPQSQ
Chain of zebrafish Thyroid Hormone Receptor beta (TRb), thrb (gene 30607) (Q9PVE4 whole entry, looked up, the tested form may be a part): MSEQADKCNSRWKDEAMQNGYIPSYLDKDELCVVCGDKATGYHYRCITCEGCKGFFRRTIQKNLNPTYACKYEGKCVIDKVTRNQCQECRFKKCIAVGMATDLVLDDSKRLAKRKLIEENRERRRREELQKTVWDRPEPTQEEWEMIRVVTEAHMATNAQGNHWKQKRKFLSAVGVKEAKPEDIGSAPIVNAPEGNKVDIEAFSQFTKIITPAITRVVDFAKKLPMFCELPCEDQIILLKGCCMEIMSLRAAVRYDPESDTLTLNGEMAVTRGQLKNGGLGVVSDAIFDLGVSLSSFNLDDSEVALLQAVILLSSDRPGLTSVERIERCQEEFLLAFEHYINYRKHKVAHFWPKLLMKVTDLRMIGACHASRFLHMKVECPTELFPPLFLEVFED
Chain of Nuclear receptor subfamily 1 group I member 2 (Mus musculus) (O54915 whole entry, looked up, the tested form may be a part): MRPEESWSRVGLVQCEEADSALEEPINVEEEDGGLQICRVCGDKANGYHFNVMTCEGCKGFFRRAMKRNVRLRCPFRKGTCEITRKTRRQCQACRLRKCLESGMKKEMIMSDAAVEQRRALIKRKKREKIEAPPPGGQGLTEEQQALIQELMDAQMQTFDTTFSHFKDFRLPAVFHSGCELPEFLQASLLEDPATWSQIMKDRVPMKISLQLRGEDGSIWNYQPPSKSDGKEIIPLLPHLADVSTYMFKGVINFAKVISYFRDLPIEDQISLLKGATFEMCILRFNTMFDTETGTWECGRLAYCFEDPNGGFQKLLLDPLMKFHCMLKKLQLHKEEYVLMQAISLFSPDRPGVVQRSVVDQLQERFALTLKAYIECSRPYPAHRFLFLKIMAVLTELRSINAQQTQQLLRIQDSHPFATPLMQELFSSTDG
Chain of zebrafish Thyroid Hormone Receptor alpha (TRa), thraa (gene 30670) (Q98867 whole entry, looked up, the tested form may be a part): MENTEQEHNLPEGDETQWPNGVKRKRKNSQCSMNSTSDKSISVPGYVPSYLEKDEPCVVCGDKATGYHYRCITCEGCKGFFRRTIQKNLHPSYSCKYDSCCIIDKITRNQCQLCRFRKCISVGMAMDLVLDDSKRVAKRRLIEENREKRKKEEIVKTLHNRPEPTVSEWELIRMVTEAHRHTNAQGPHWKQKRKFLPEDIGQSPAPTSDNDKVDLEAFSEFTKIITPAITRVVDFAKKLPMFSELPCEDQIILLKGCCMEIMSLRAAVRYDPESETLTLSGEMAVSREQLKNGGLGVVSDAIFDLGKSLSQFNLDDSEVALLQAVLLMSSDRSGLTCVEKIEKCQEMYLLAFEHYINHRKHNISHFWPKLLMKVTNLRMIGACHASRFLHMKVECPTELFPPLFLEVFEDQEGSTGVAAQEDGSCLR

In the case of `N[C@@H](Cc1cc(I)c(Oc2ccc(O)c(I)c2)c(I)c1)C(=O)O`, in experiment [1], the compound was called inactive.
For `CCN(Cc1c(F)cccc1Cl)c1c([N+](=O)[O-])cc(C(F)(F)F)cc1[N+](=O)[O-]`, in experiment [2], the call was inactive.
Turning to `CCCCC(CC)COC(=O)c1ccccc1C(=O)O` (stereo not drawn), the AC50 in experiment [3] was 3.95 µM (active). The outcome in experiment [4], in experiment [5], in experiment [6], in experiment [1] and in experiment [2] was inactive.

In general, AC50 refers to the concentration giving half of the maximal activity seen.
